The values that follow come from PubChem BioAssay (NCI).

The assay can be described thus: NCI Yeast Anticancer Drug Screen. Data for the mlh1 rad18 strain (AID 175). The settings on record: S. cerevisiae mlh1 rad18 strain growth inhibition, stronger effect = higher value. How it is done:
Growth inhibition of yeast strains with defined genetic alterations is measured as a screen for potential anti-cancer activity. Selected strains with alterations in DNA damage repair or cell cycle control were exposed to compounds and growth inhibition was measured relative to vehicle treated controls. The strain used in this assay is mlh1 rad18

Where [1] appears, read: at 5.0 µM (retest, dose inferred, filed as 0.5).
Setting [2] is: at 50.0 µM (retest, dose inferred, filed as 5.0).

About 79,000 compounds went through this panel and 15% of them were active in at least one assay; those are over-represented in the sample as a whole. Values without a mark were called inactive. Activity calls are given as the source filed them. No stated cut-off is given here; in the data, active means growth inhibition above about 70%; inactive means the rest.

Take `CN(C)Cc1cccc(CN(C)C)[c]1[Sn]([Br])([c]1ccccc1)[c]1ccccc1`: the growth inhibition is 44% under setting [1], 98% (active) under setting [2] and 90.7% (active) (at 50.0 µM).

On to `OCCNCCOc1ccc(/C(=C(/Cl)c2ccccc2)c2ccccc2)cc1`, for which the growth inhibition under setting [1] was 43%, the growth inhibition under setting [2] is 99% (active) and the growth inhibition (at 50.0 µM) was 90% (active).

For the compound `NP1(Oc2ccc(F)cc2)=NP(N)(Oc2ccc(F)cc2)=NP(Oc2ccc(F)cc2)(Oc2ccc(F)cc2)=N1` (configuration not stated), the growth inhibition runs as follows: under setting [1], 17%; under setting [2], 86% (active); (at 50.0 µM) 88.2% (active).

Turning to `CNc1nc(C)nc2c1cnn2-c1ccc([N+](=O)[O-])cc1`, the growth inhibition runs as follows: under setting [1], -8%; under setting [2], 91% (active); (at 50.0 µM) 57.5%.

Turning to `CCOC(=O)C1=C(C)NC(C)=C(C(=O)OCC)C1c1ccc(C)cc1`, the growth inhibition under setting [1] was -37%, the growth inhibition under setting [2] was 79% (active) and the growth inhibition (at 50.0 µM) is 90.2% (active).

Turning to `Cc1onc(-c2ccccc2Cl)c1C1=N/C(=C/c2cc(Cl)cc(Cl)c2O)C(=O)O1`, the growth inhibition by setting is: under setting [1], 42%; under setting [2], 46%; (at 50.0 µM) 75.6% (active).

As for `CC(=O)[C@]1(O)Cc2c(O)c3c(c(O)c2[C@@H](OC2CC(N)C(O)C(C)O2)C1)C(=O)c1c(OCc2ccccc2)cccc1C3=O` (some centres not stated), the growth inhibition runs as follows: under setting [1], -4%; under setting [2], 46%.

For `NNC(=S)Nc1cccc(Cl)c1`, the growth inhibition was 40% under setting [1], 54% under setting [2] and 75.1% (active) (at 50.0 µM).

Consider `Cc1cc(Cl)ccc1NC(=O)/C(Cl)=C1/Sc2ccccc2NC1=O`, for which the growth inhibition is 35% under setting [1], 80% (active) under setting [2] and 69.2% (at 50.0 µM).

For `N#Cc1sc2c(c1OC(=O)c1ccco1)c(=O)n(-c1ccccc1)c(=S)n2-c1ccccc1`, the growth inhibition by setting is: under setting [1], 59%; under setting [2], 94% (active); (at 50.0 µM) 95.2% (active).

Regarding `CC(=O)N1C(=O)/C(=C\C(=O)c2ccc(Cl)cc2)c2ccccc21`, the growth inhibition is, setting by setting: under setting [1], 80% (active); under setting [2], 97% (active); (at 50.0 µM) 80.7% (active).

On to `CCOC(=O)c1csc(Br)n1`, for which the growth inhibition was -16% under setting [1], -18% under setting [2] and 78.3% (active) (at 50.0 µM).

In the case of `NC(=O)N1c2ccccc2C=Cc2ccccc21`, the growth inhibition reads like this: under setting [1], 60%; under setting [2], 100% (active); (at 50.0 µM) -6.9%.

Take `O=[N+]([O-])c1c(/C=N/Nc2ccccc2)oc(-c2ccc3c(c2)OCO3)c1-c1ccc2c(c1)OCO2`: the growth inhibition runs as follows: under setting [1], 38%; under setting [2], 38%; (at 50.0 µM) 84.2% (active).

Take `COc1cc([C@@H]2c3cc4c(cc3[C@@H](OC3OC5COC(C)OC5C(O)C3O)[C@H]3COC(=O)[C@H]23)OCO4)cc(OC)c1O` (some centres not stated): the growth inhibition (at 50.0 µM) is 64.8%.
